Screening results deposited in PubChem by several laboratories.
Shown are actives, neighbours in structure and some others; about 2.9% of the full set was active somewhere.
EBV LMP1 NFkB: EBV LMP1-driven NF-kappaB luciferase reporter inhibitors, primary screen, cell-based, luminescence, single point. LMP1-induced NF-kappaB luciferase reporter cells. inhibition, % at 12.5 µM. 0.69% of 350,000 active; in the data active means inhibition above about 41%; inconclusive means no clear call, values can overlap the other calls
Peg3 prom inh: Peg3 promoter-driven luciferase inhibitors, primary screen, cell-based, HeLa, luciferase luminescence; HeLa PEG-Prom luciferase reporter, overnight; inhibition, % at 20 µM; 1.7% of 360,000 active; AID 588405, 2011;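 active means inhibition of at least 50% at 20 µM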
Shn3 3UTR inh: reduction of Shn3 3'UTR firefly luciferase signal, primary screen, Schnurri-3 inhibitor project, cell-based, Clone20 osteoblasts, set 2. Clone20 osteoblast Shn3 3'UTR firefly luciferase, 24 h. inhibition, % at 12.5 µM. 0.52% of 360,000 active. AID 588674, 2011;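 active means mean inhibition of at least 75% with every replicate also reaching 75%; inconclusive means mean inhibition at least 75% but some replicate below; inactive means mean inhibition below 75%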
TRPM1 prom inh: inhibitors of MITF-dependent TRPM1 promoter reporter, primary screen, cell-based, SK-MEL-5, single point, luciferase. inhibition, % at 12.5 µM. 0.83% of 330,000 active. SK-MEL-5 TRPM1 promoter luciferase, 24 h;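 active means mean inhibition across replicates of 60% or more, whatever share of single replicates reaches that level; inconclusive means some that reach 60%, reason not given; inactive means mean inhibition across replicates below 60%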
KKLEB tox: cytotoxicity in KKLEB CF airway cells, primary screen, cytotoxicity control for CF NF-kB inhibitor project, cell-based, uHTS, fluorescence assay plates. activity change (cytotoxicity), % at 5 µM. KKLEB CF airway cells viability, ATPlite luminescence, overnight; stronger effect = lower value; cells stimulated with P. aeruginosa culture filtrate. 0.36% of 360,000 active. AID 602141, 2011;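 active means corrected activity change at or below -50% at 5 µM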
CF NFkB inh: inhibitors of PAF-induced NF-kB signaling, primary screen, cell-based, GFP fluorescence, uHTS; KKLEB NF-kB-GFP reporter, GFP fluorescence overnight; inhibition, % at 5 µM; 0.86% of 360,000 active;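 active means at least 50% inhibition at 5 µM, scaled per plate between neutral and stimulator controls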;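 further: PAF is a Pseudomonas aeruginosa culture filtrate used as stimulus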
A number is an active result; . = inactive; ? = inconclusive; / = no result shown.

SMILES	EBV LMP1 NFkB	Peg3 prom inh	Shn3 3UTR inh	TRPM1 prom inh	KKLEB tox	CF NFkB inh
COc1cccc(NC(=O)CN(C)C(=O)c2cc(-c3ccco3)nc3ccccc23)c1	.	.	.	.	.	.
CC1CCc2c(sc(NC(=O)CSc3ncn[nH]3)c2C#N)C1 (centres undefined)	.	.	.	62	.	.
COc1ccc(-c2cc(C(=O)NCc3ccc(C(F)(F)F)cc3)[nH]n2)c(C)c1	/	.	.	/	.	.
O=C(Nc1ccc(S(=O)(=O)N2CCOCC2)cc1)c1ccc([N+](=O)[O-])s1	.	.	.	84	.	.
COc1ccccc1N=C(C)C1=C(O)CC(c2ccccc2)CC1=O (centres undefined)	.	.	.	.	.	52.7
O=C1C=C(c2n[nH]nc2-c2ccccc2)C[C@@H](c2ccc(F)cc2)C1	.	.	.	/	.	.
COC(=O)CN1C(=O)COc2ccc(S(=O)(=O)N3CCCCC3)cc21	.	.	.	/	.	.
COc1ccc(C(=O)OCC(=O)Nc2ccccc2)cc1[N+](=O)[O-]	.	.	.	.	.	.
CCNC(=O)CC1C(=O)N(C)C(=S)N1NC(=O)c1ccc(Cl)cc1 (centres undefined)	.	.	.	.	.	.
C#CC1(NC(=S)Nc2cccc(OC)c2)CCCCC1	.	.	.	/	.	.
CC(=O)Nc1nc2cc3c(cc2s1)OCCO3	.	.	.	/	.	.
CC(=O)c1c(C)[nH]c(C(=O)Nc2ccc(N3CCCCCC3)cc2)c1C	.	.	.	/	.	.
CC(=O)Nc1ccc(-c2ccnc3c2CC(C)(C(=O)NCc2cccc(Cl)c2)O3)cc1 (centres undefined)	/	.	.	/	.	.
CCC[C@@H](CN[C@@H](CNC)[C@H](C)CC)NCC1CCC(C(C)(C)C)CC1 (some centres undefined)	.	102.1	.	99.7	.	.
COc1ccc(C(C#N)c2ccc(=O)[nH]n2)cc1 (centres undefined)	52.1	.	.	.	.	.
COc1ccc(NC(=S)/N=C(\N)Nc2nc(C)c3ccc(C)cc3n2)cc1	.	53	.	.	.	.
O=c1cc(NCCCO)c2ccccc2o1	.	.	.	.	.	.
CCC(C)n1ncn(-c2ccc(N3CCN(c4ccc(OCC5COC(Cn6cncn6)(c6ccc(Cl)cc6Cl)O5)cc4)CC3)cc2)c1=O (centres undefined)	91.1	.	.	.	.	63.4
COc1ccc(C(=O)N2CCN(c3ccc([N+](=O)[O-])c(NCCc4ccc(OC)c(OC)c4)c3)CC2)cc1	.	.	.	78.5	.	.
COc1cccc(/C(O)=C/c2nc3ccc(C(=O)NCCc4ccc(Cl)cc4)cc3[nH]c2=O)c1	.	55	.	.	.	.
[N-]=[N+]=NC1C[C@H](n2ccc(=O)[nH]c2=O)O[C@@H]1CO (some centres undefined)	.	.	.	.	-61	.
CCN1CCN(Cc2ccc(NC(=O)c3ccc(C)c(NC(=O)c4cccc(-c5cn[nH]c(=O)c5)c4)c3)cc2C(F)(F)F)CC1	61	.	.	.	.	72
CCN(CC(=O)Nc1c(F)cccc1F)C(=O)c1cc(-c2cccs2)nn1-c1ccccc1	.	58.1	.	.	.	.
CC(C)Cn1cc(-c2cccc3nccn23)cn1	/	.	.	/	.	.
CC1CCCN(CCCNC(=O)c2cc3c(s2)-c2ccccc2OC3)C1 (centres undefined)	.	75.3	.	.	.	.
SMILES	EBV LMP1 NFkB	Peg3 prom inh	Shn3 3UTR inh	TRPM1 prom inh	KKLEB tox	CF NFkB inh
CCn1c(=O)cc(SCC(=O)NCc2ccc(C)cc2)c2ccccc21	.	.	.	.	.	.
COC(=O)c1ccccc1NC(=O)c1ccccc1OC	.	.	.	.	.	.
CCN(CC(=O)Nc1cc(Cl)ccc1C)C(=O)C1CCN(c2ncnc3sc(C)c(C)c23)CC1	.	65.7	.	/	.	.
CCOc1cc(CNCCCN2CCOCC2)cc(Br)c1OCC(=O)Nc1cccc(C(F)(F)F)c1	.	68	.	74	.	.
CCNC(=O)C1(C)CCCN(C(=O)c2cc(C)nn2C(C)(C)C)C1 (centres undefined)	/	.	.	/	.	.
O=C1c2cc([N+](=O)[O-])ccc2-c2cc(Br)c(N=C(NO)C(F)(F)F)cc21	.	97	.	.	.	.
CCc1nc2ccc(C(=O)NCc3cccs3)cn2c1N(C)Cc1nccs1	/	.	.	/	.	.
Cc1c(C(=O)N2CCN(c3ccccc3)CC2)sc2ncnc(N3CCN(c4ccccn4)CC3)c12	.	56	.	.	.	.
Cc1ccc(S(=O)(=O)Nc2ccc(N=Nc3ccc(O)cc3)cc2)cc1	.	.	.	.	.	.
Cc1ccc(OC(=O)N(C)C[C@H]2OCc3cn(nn3)CCCC(=O)N([C@H](C)CO)C[C@@H]2C)cc1	.	.	.	/	.	.
COc1ccc(C(=O)C(CCCCC(CN(C)C)C(=O)c2ccc(OC)cc2)CN(C)C)cc1 (centres undefined)	.	.	.	.	.	.
Cc1ccc(-n2ccc(=O)c(C(=O)Nc3ccc(S(=O)(=O)N4CCOCC4)cc3)n2)cc1	44.9	.	.	.	.	.
Cc1ccc(N=C2C(=O)Nc3ccccc32)cc1	.	.	.	.	.	.
O=C(Nc1ccn(CCCNCC2CCCO2)c(=O)n1)OCc1ccccc1 (centres undefined)	.	.	.	.	.	.
CCN(CC)C(=O)c1oc2ccc(S(=O)(=O)N3CCCCCC3)cc2c1C	.	.	.	.	.	.
COc1cc(NC(=O)C2(C)CCCN2C)cc(OC)c1OC (centres undefined)	/	.	.	/	.	.
COc1cc(OC)cc(-c2cc3nc(C)c(CCC(=O)O)c(C)n3n2)c1	53	.	.	/	.	.
COc1cccc2sc(Nc3nc(-c4ccccn4)cs3)nc12	46	.	.	.	.	.
CCN1CCN(c2cc(N3CCN(C(=O)c4ccco4)CC3)c3c4c(onc24)-c2ccccc2C3=O)CC1	.	.	.	89	.	.
CN(C)CCNC(=O)c1sc2cccc(F)c2c1Cl	.	.	.	.	.	.
O=c1[nH]c2ccccc2cc1CN(Cc1cccnc1)S(=O)(=O)c1ccc(Cl)cc1	.	.	.	.	.	.
O=C(CN1C(=O)c2ccccc2S1(=O)=O)c1ccccc1	61.3	53.5	.	.	.	.
O=C(C(Cl)Cl)N1c2ccccc2OCC1c1ccccc1 (centres undefined)	.	59	.	.	.	.
Cn1cnc(S(=O)(=O)N2CCCC(c3cc(C(=O)Nc4ccc(F)c(Cl)c4)no3)C2)c1 (centres undefined)	/	.	.	/	.	.
Cc1ccc(NC(=S)N(CCCN2CCCC2)Cc2cccn2Cc2ccc(Cl)cc2)cc1Cl	.	98	.	.	.	.
